Assay results taken from PMC9838217, “Structure of SALL4 zinc finger domain reveals link between AT-rich DNA binding and Okihiro syndrome”.
Substitutions are numbered along the chain they refer to.

Legend:
Assay in all cases: HT-SELEX; high values mean tight binding
Details in all cases: protein: recombinant; vector His6-GST; dsDNA, one strand shown
[1] = molecular target: T1, SALL4 ZFC4 WT (HT-SELEX) (Mus musculus, UniProt Q8BX22 870-940)
T1 sequence: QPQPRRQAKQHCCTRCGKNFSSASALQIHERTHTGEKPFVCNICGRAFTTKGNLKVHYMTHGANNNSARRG
Method in brief: (§1)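 In triplicate selections of up to 6 cycles, purified recombinant mouse SALL4 zinc finger cluster 4 (residues 870–940, 1 µg) was incubated 10 min at room temperature with library DNA (1.5 µg, then 200 ng) in 100 µl of 10 mM Tris–HCl pH 7.5, 50 mM NaCl, poly(dI-dC) and DTT, and complexes were captured on Ni2+ beads, washed and PCR-amplified. Sequencing was done on MiSeq with scanning for 6-mers. The binding signal is each canonical k-mer's read fraction, reported as fold change against the initial random library.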

[2] = molecular target: T2, SALL4 ZFC4 R900W (HT-SELEX) (Mus musculus, UniProt Q8BX22 870-940, R900W)
T2 sequence: T1 sequence with R31W
Method in brief: as §1

[3] = molecular target: T3, SALL4 ZFC4 G921D (HT-SELEX) (Mus musculus, UniProt Q8BX22 870-940, G921D)
T3 sequence: T1 sequence with G52D
Method in brief: as §1

Sequence	binding signal [1] [fold-change vs cycle 0]	binding signal [2] [fold-change vs cycle 0]	binding signal [3] [fold-change vs cycle 0]
GAAAGC	0.586 ± 0.0266	0.698 ± 0.0129	0.775 ± 0.0469
AGGCTA	0.619 ± 0.0154	0.751 ± 0.013	0.829 ± 0.0213
CACTGG	0.426 ± 0.00956	0.508 ± 0.0154	0.615 ± 0.0147
AACGTC	0.624 ± 0.0116	0.722 ± 0.0138	0.813 ± 0.0314
AATAGA	2.12 ± 0.0946	2.06 ± 0.0912	1.79 ± 0.161
CTATTA	2.26 ± 0.136	2.05 ± 0.132	1.81 ± 0.165
AAGACC	0.72 ± 0.0283	0.834 ± 0.0193	0.911 ± 0.0351
CCAAGA	0.78 ± 0.0182	0.888 ± 0.03	0.931 ± 0.0131
GACTGA	0.805 ± 0.0317	0.959 ± 0.0214	0.953 ± 0.0219
CCTTAG	0.925 ± 0.0277	1.06 ± 0.0431	1.04 ± 0.0492
AAGTAG	1.32 ± 0.0481	1.52 ± 0.0706	1.39 ± 0.0907
GGATTA	1.49 ± 0.0733	1.47 ± 0.0516	1.38 ± 0.0744
AAGTGT	1.24 ± 0.0333	1.35 ± 0.0203	1.3 ± 0.0159
AACTAA	2.02 ± 0.0351	2.07 ± 0.133	1.82 ± 0.176
TTACAA	2.01 ± 0.0785	2.03 ± 0.0849	1.81 ± 0.143
AGGTTG	0.791 ± 0.0234	0.894 ± 0.0252	0.945 ± 0.0127
TATGAA	3.56 ± 0.299	2.1 ± 0.116	1.85 ± 0.171
AAGATC	1.25 ± 0.0866	1.42 ± 0.0452	1.44 ± 0.0439
AGACAC	0.683 ± 0.0462	0.821 ± 0.037	0.923 ± 0.0183
TTATAA	4.21 ± 0.59	2.77 ± 0.289	2.3 ± 0.394

Sequence	binding signal [1] [fold-change vs cycle 0]	binding signal [2] [fold-change vs cycle 0]	binding signal [3] [fold-change vs cycle 0]
ACACTC	0.798 ± 0.0206	0.908 ± 0.0437	0.948 ± 0.0215
CACAGA	0.669 ± 0.0131	0.784 ± 0.0217	0.8476 ± 0.00739
CGTAGA	0.623 ± 0.00876	0.7054 ± 0.00296	0.786 ± 0.024
CAATCG	0.623 ± 0.00929	0.726 ± 0.0311	0.821 ± 0.0438
ACTCAA	1.26 ± 0.086	1.42 ± 0.0689	1.35 ± 0.0924
AGTACG	0.724 ± 0.0595	0.83 ± 0.0465	0.871 ± 0.0406
ATTGCA	1.16 ± 0.0389	1.12 ± 0.0435	1.18 ± 0.0324
AATGAC	1.18 ± 0.09	1.36 ± 0.06	1.3 ± 0.105
AAGGAA	1.46 ± 0.0939	1.66 ± 0.0995	1.49 ± 0.137
CACGTG	0.391 ± 0.0518	0.459 ± 0.0227	0.562 ± 0.0574
ATGGCA	0.55 ± 0.0226	0.607 ± 0.0241	0.733 ± 0.0739
CTGCTC	0.36 ± 0.0162	0.436 ± 0.00828	0.567 ± 0.028
GTTGAA	1.18 ± 0.0583	1.34 ± 0.0591	1.3 ± 0.109
ATTGTA	2.07 ± 0.0871	2.03 ± 0.111	1.79 ± 0.162
ACTCGA	0.761 ± 0.0231	0.839 ± 0.0214	0.905 ± 0.00699
GACTAA	1.21 ± 0.0577	1.39 ± 0.093	1.3 ± 0.0798
CACAAA	0.978 ± 0.0432	1.1 ± 0.0594	1.09 ± 0.0653
AGATAT	2.61 ± 0.24	2.08 ± 0.11	1.86 ± 0.213
AAATTT	2.66 ± 0.248	2.17 ± 0.141	1.93 ± 0.166
ATAAGG	1.55 ± 0.0418	1.63 ± 0.0717	1.46 ± 0.077

Sequence	binding signal [1] [fold-change vs cycle 0]	binding signal [2] [fold-change vs cycle 0]	binding signal [3] [fold-change vs cycle 0]
ACCCAT	0.847 ± 0.0456	0.916 ± 0.0414	0.954 ± 0.0193
AACATT	1.95 ± 0.0486	1.96 ± 0.0488	1.79 ± 0.136
AACCGT	0.674 ± 0.0289	0.776 ± 0.0238	0.826 ± 0.0315
ACTTGC	0.656 ± 0.0276	0.723 ± 0.0488	0.815 ± 0.0179
TCGACA	0.525 ± 0.0359	0.609 ± 0.0106	0.731 ± 0.0296
ATGCTA	1.28 ± 0.0551	1.34 ± 0.0761	1.31 ± 0.0688
AACCAC	0.74 ± 0.0275	0.83 ± 0.0479	0.879 ± 0.0101
AACACA	1.18 ± 0.0535	1.29 ± 0.058	1.27 ± 0.0417
AAAAAC	1.45 ± 0.0971	1.49 ± 0.0832	1.42 ± 0.0693
AAACAG	1.101 ± 0.00341	1.27 ± 0.0528	1.23 ± 0.0148
GGAGTA	0.898 ± 0.0231	0.991 ± 0.0565	1.01 ± 0.0114
CCATTC	0.803 ± 0.0377	0.923 ± 0.0207	0.938 ± 0.0225
CGGTGA	0.364 ± 0.0107	0.421 ± 0.0161	0.548 ± 0.0673
GAAGTC	0.797 ± 0.0523	0.906 ± 0.0176	0.953 ± 0.00992
ATATTC	2.62 ± 0.255	1.95 ± 0.1	1.78 ± 0.19
AGAGAG	0.922 ± 0.0426	1.09 ± 0.0215	1.14 ± 0.0249
ATCTTC	1.42 ± 0.0263	1.58 ± 0.0645	1.46 ± 0.104
CAGAGA	0.765 ± 0.0216	0.92 ± 0.0161	0.951 ± 0.0212
GGTTAC	0.891 ± 0.0455	1.05 ± 0.0396	1.01 ± 0.0443
CTCAGA	0.791 ± 0.0265	0.909 ± 0.0246	0.948 ± 0.031
